Reference: PubChem BioAssay AID1159580 (chemical genetic matrix, 2015)
Out of some 5,500 compounds screened, about 2,000 (36%) were called active. Roughly 18% stayed inconclusive and do not appear here. Rule as the data show it: active = normalized growth mostly below about 0.91 (no sharp cut-off); inconclusive = no clear call, values can overlap the other calls; inactive = mostly above about 0.92. Some of the results follow.

Test: chemical genetic growth profiling, strain panel (AID 1159580);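 also: tested at 20 µM; growth read once vehicle control cultures reached saturation at 30 °C; 1 = growth at the plate median or of vehicle wells; lower values mean less growth of the strain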
Conditions: growth OD

Measured: normalized growth

COc1cc([C@@H]2c3cc4c(cc3[C@H](OC(C)=O)[C@H]3COC(=O)[C@H]23)OCO4)cc(OC)c1OC
inactive: S. cerevisiae deletion strains, locus YJR066W, strain TOR1, active compounds read low 0.932 | S. cerevisiae deletion strains, locus YKL009W, strain mrt4, active compounds read low 0.972 | S. cerevisiae deletion strains, locus YKL068W, active compounds read low 0.988 | S. cerevisiae deletion strains, locus YKL085W, strain MDH1 (second series), active compounds read low 1 | S. cerevisiae deletion strains, locus YKL085W, strain MDH1, active compounds read low 1 | S. cerevisiae deletion strains, locus YKL160W, strain elf1, active compounds read low 0.999 | S. cerevisiae deletion strains, locus YKL190W, strain CNB1, active compounds read low 1 | S. cerevisiae deletion strains, locus YKR001C, strain vps1, active compounds read low 0.976 | S. cerevisiae deletion strains, locus YKR026C, strain gcn3, active compounds read low 1.01 | S. cerevisiae deletion strains, locus YKR091W, strain srl3, active compounds read low 1.01 | S. cerevisiae deletion strains, locus YLL001W, strain dnm1, active compounds read low 1 | S. cerevisiae deletion strains, locus YLL026W, active compounds read low 1.01 | S. cerevisiae deletion strains, locus YLL041C, strain sdh2, active compounds read low 1.01 | S. cerevisiae deletion strains, locus YLR027C, strain aat2, active compounds read low 1 | S. cerevisiae deletion strains, locus YLR039C, strain RIC1, active compounds read low 0.954 | S. cerevisiae deletion strains, locus YLR058C, strain SHM2, active compounds read low 0.998 | S. cerevisiae deletion strains, locus YLR102C, strain apc9, active compounds read low 0.974 | S. cerevisiae deletion strains, locus YLR113W, strain HOG1, active compounds read low 1.07 | S. cerevisiae deletion strains, locus YLR221C, strain rsa3, active compounds read low 1.01 | S. cerevisiae deletion strains, locus YLR258W, strain gsy2, active compounds read low 0.997 | S. cerevisiae deletion strains, locus YLR262C, strain YPT6 (second series), active compounds read low 0.914 | S. cerevisiae deletion strains, locus YLR262C, strain YPT6, active compounds read low 0.933 | S. cerevisiae deletion strains, locus YLR268W, strain sec22, active compounds read low 0.984 | S. cerevisiae deletion strains, locus YLR320W, strain mms22, active compounds read low 1 | S. cerevisiae deletion strains, locus YLR330W, strain CHS5, active compounds read low 0.994 | S. cerevisiae deletion strains, locus YLR342W, strain FKS1 (second series), active compounds read low 0.995 | S. cerevisiae deletion strains, locus YLR342W, strain FKS1, active compounds read low 1.01 | S. cerevisiae deletion strains, locus YLR357W, strain rsc2, active compounds read low 1.06 | S. cerevisiae deletion strains, locus YLR370C, strain arc18, active compounds read low 1.01 | S. cerevisiae deletion strains, locus YLR371W, strain rom2, active compounds read low 0.992 | S. cerevisiae deletion strains, locus YLR384C, strain iki3, active compounds read low 1.02 | S. cerevisiae deletion strains, locus YLR418C, strain cdc73, active compounds read low 0.971 | S. cerevisiae deletion strains, locus YML016C, strain PPZ1, active compounds read low 0.997 | S. cerevisiae deletion strains, locus YML032C, strain rad52, active compounds read low 0.97 | S. cerevisiae deletion strains, locus YML120C, strain ndi1, active compounds read low 1 | S. cerevisiae deletion strains, locus YML124C, strain tub3, active compounds read low 0.984 | S. cerevisiae deletion strains, locus YMR058W, strain fet3, active compounds read low 1.01 | S. cerevisiae deletion strains, locus YMR078C, strain ctf18, active compounds read low 0.99 | S. cerevisiae deletion strains, locus YMR125W, strain sto1, active compounds read low 1.01 | S. cerevisiae deletion strains, locus YMR129W, active compounds read low 1 | S. cerevisiae deletion strains, locus YMR205C, strain PFK2, active compounds read low 1.02 | S. cerevisiae deletion strains, locus YMR223W, strain ubp8, active compounds read low 0.974 | S. cerevisiae deletion strains, locus YMR231W, strain pep5, active compounds read low 0.997 | S. cerevisiae deletion strains, locus YMR307W, strain GAS1, active compounds read low 1.02 | S. cerevisiae deletion strains, locus YNL067W, strain RPL9B, active compounds read low 1.01 | S. cerevisiae deletion strains, locus YNL071W, strain lat1, active compounds read low 1.01 | S. cerevisiae deletion strains, locus YNL128W, strain TEP1, active compounds read low 0.992 | S. cerevisiae deletion strains, locus YNL183C, strain NPR1, active compounds read low 0.993 | S. cerevisiae deletion strains, locus YNL209W, strain ssb2, active compounds read low 0.996 | S. cerevisiae deletion strains, locus YNL233W, strain BNI4, active compounds read low 0.997 | S. cerevisiae deletion strains, locus YNL248C, strain rpa49, active compounds read low 1.01 | S. cerevisiae deletion strains, locus YNL250W, strain rad50, active compounds read low 0.985 | S. cerevisiae deletion strains, locus YNL271C, strain bni1, active compounds read low 0.983 | S. cerevisiae deletion strains, locus YNL298W, strain CLA4, active compounds read low 0.997 | S. cerevisiae deletion strains, locus YNL307C, strain MCK1, active compounds read low 0.98 | S. cerevisiae deletion strains, locus YNL322C, strain KRE1 (second series), active compounds read low 1.03 | S. cerevisiae deletion strains, locus YNR049C, strain mso1, active compounds read low 1 | S. cerevisiae deletion strains, locus YNR052C, strain pop2, active compounds read low 0.973 | S. cerevisiae deletion strains, locus YOL006C, strain TOP1, active compounds read low 0.861 | S. cerevisiae deletion strains, locus YOL012C, strain htz1 1.23 | S. cerevisiae deletion strains, locus YOL147C, strain pex11, active compounds read low 0.981 | S. cerevisiae deletion strains, locus YOR001W, strain rrp6, active compounds read low 1 | S. cerevisiae deletion strains, locus YOR061W, strain CKA2, active compounds read low 0.994 | S. cerevisiae deletion strains, locus YOR069W, strain VPS5, active compounds read low 0.99 | S. cerevisiae deletion strains, locus YOR070C, strain gyp1, active compounds read low 1.01 | S. cerevisiae deletion strains, locus YOR080W, strain dia2, active compounds read low 1 | S. cerevisiae deletion strains, locus YOR083W, strain WHI5, active compounds read low 1 | S. cerevisiae deletion strains, locus YOR106W, strain vam3, active compounds read low 1.02 | S. cerevisiae deletion strains, locus YOR136W, strain idh2, active compounds read low 0.98 | S. cerevisiae deletion strains, locus YOR144C, strain elg1, active compounds read low 0.99 | S. cerevisiae deletion strains, locus YOR184W, strain ser1, active compounds read low 1.01 | S. cerevisiae deletion strains, locus YOR231W, strain MKK1, active compounds read low 0.972 | S. cerevisiae deletion strains, locus YOR265W, strain rbl2, active compounds read low 1.01 | S. cerevisiae deletion strains, locus YOR270C, strain vph1, active compounds read low 0.921 | S. cerevisiae deletion strains, locus YOR290C, strain snf2, active compounds read low 1 | S. cerevisiae deletion strains, locus YOR316C, strain cot1, active compounds read low 0.992 | S. cerevisiae deletion strains, locus YPL051W, strain arl3, active compounds read low 1 | S. cerevisiae deletion strains, locus YPL078C, strain atp4, active compounds read low 0.998 | S. cerevisiae deletion strains, locus YPL106C, strain sse1, active compounds read low 1.02 | S. cerevisiae deletion strains, locus YPL240C, strain hsp82, active compounds read low 1.01 | S. cerevisiae deletion strains, locus YPL256C, strain CLN2, active compounds read low 0.986 | S. cerevisiae deletion strains, locus YPR119W, strain clb2, active compounds read low 0.986 | S. cerevisiae deletion strains, locus YPR141C, strain kar3, active compounds read low 0.98 | S. cerevisiae deletion strains, locus YPR163C, strain tif3, active compounds read low 0.991 | S. cerevisiae deletion strains, locus YPR167C, strain met16, active compounds read low 0.969 | S. cerevisiae deletion strains, strain wtn01, active compounds read low 1 | S. cerevisiae strains, strain wild type, active compounds read low 1
